Screen size: about 290,000 compounds; about 110 (0.038%) were called active. Not shown: some 3% with an inconclusive outcome. The call rests on the fitted dose curve; in most records, active means well fitted inhibition curve with a large enough effect in the polarisation, with a control signal flat (not every such curve was filed as active); inconclusive means small, poorly fitted or top-dose-only effect, or effect the other way, or a change in a side signal; inactive means no such curve, though single readings can be large or run the other way; the % refers to the polarisation. The full list was thinned out, with actives kept by preference.
Molecular target: Histone-lysine N-methyltransferase 2A (Homo sapiens) (UniProt Q03164)
Sequence (Q03164 whole entry, looked up, the tested form may be a part): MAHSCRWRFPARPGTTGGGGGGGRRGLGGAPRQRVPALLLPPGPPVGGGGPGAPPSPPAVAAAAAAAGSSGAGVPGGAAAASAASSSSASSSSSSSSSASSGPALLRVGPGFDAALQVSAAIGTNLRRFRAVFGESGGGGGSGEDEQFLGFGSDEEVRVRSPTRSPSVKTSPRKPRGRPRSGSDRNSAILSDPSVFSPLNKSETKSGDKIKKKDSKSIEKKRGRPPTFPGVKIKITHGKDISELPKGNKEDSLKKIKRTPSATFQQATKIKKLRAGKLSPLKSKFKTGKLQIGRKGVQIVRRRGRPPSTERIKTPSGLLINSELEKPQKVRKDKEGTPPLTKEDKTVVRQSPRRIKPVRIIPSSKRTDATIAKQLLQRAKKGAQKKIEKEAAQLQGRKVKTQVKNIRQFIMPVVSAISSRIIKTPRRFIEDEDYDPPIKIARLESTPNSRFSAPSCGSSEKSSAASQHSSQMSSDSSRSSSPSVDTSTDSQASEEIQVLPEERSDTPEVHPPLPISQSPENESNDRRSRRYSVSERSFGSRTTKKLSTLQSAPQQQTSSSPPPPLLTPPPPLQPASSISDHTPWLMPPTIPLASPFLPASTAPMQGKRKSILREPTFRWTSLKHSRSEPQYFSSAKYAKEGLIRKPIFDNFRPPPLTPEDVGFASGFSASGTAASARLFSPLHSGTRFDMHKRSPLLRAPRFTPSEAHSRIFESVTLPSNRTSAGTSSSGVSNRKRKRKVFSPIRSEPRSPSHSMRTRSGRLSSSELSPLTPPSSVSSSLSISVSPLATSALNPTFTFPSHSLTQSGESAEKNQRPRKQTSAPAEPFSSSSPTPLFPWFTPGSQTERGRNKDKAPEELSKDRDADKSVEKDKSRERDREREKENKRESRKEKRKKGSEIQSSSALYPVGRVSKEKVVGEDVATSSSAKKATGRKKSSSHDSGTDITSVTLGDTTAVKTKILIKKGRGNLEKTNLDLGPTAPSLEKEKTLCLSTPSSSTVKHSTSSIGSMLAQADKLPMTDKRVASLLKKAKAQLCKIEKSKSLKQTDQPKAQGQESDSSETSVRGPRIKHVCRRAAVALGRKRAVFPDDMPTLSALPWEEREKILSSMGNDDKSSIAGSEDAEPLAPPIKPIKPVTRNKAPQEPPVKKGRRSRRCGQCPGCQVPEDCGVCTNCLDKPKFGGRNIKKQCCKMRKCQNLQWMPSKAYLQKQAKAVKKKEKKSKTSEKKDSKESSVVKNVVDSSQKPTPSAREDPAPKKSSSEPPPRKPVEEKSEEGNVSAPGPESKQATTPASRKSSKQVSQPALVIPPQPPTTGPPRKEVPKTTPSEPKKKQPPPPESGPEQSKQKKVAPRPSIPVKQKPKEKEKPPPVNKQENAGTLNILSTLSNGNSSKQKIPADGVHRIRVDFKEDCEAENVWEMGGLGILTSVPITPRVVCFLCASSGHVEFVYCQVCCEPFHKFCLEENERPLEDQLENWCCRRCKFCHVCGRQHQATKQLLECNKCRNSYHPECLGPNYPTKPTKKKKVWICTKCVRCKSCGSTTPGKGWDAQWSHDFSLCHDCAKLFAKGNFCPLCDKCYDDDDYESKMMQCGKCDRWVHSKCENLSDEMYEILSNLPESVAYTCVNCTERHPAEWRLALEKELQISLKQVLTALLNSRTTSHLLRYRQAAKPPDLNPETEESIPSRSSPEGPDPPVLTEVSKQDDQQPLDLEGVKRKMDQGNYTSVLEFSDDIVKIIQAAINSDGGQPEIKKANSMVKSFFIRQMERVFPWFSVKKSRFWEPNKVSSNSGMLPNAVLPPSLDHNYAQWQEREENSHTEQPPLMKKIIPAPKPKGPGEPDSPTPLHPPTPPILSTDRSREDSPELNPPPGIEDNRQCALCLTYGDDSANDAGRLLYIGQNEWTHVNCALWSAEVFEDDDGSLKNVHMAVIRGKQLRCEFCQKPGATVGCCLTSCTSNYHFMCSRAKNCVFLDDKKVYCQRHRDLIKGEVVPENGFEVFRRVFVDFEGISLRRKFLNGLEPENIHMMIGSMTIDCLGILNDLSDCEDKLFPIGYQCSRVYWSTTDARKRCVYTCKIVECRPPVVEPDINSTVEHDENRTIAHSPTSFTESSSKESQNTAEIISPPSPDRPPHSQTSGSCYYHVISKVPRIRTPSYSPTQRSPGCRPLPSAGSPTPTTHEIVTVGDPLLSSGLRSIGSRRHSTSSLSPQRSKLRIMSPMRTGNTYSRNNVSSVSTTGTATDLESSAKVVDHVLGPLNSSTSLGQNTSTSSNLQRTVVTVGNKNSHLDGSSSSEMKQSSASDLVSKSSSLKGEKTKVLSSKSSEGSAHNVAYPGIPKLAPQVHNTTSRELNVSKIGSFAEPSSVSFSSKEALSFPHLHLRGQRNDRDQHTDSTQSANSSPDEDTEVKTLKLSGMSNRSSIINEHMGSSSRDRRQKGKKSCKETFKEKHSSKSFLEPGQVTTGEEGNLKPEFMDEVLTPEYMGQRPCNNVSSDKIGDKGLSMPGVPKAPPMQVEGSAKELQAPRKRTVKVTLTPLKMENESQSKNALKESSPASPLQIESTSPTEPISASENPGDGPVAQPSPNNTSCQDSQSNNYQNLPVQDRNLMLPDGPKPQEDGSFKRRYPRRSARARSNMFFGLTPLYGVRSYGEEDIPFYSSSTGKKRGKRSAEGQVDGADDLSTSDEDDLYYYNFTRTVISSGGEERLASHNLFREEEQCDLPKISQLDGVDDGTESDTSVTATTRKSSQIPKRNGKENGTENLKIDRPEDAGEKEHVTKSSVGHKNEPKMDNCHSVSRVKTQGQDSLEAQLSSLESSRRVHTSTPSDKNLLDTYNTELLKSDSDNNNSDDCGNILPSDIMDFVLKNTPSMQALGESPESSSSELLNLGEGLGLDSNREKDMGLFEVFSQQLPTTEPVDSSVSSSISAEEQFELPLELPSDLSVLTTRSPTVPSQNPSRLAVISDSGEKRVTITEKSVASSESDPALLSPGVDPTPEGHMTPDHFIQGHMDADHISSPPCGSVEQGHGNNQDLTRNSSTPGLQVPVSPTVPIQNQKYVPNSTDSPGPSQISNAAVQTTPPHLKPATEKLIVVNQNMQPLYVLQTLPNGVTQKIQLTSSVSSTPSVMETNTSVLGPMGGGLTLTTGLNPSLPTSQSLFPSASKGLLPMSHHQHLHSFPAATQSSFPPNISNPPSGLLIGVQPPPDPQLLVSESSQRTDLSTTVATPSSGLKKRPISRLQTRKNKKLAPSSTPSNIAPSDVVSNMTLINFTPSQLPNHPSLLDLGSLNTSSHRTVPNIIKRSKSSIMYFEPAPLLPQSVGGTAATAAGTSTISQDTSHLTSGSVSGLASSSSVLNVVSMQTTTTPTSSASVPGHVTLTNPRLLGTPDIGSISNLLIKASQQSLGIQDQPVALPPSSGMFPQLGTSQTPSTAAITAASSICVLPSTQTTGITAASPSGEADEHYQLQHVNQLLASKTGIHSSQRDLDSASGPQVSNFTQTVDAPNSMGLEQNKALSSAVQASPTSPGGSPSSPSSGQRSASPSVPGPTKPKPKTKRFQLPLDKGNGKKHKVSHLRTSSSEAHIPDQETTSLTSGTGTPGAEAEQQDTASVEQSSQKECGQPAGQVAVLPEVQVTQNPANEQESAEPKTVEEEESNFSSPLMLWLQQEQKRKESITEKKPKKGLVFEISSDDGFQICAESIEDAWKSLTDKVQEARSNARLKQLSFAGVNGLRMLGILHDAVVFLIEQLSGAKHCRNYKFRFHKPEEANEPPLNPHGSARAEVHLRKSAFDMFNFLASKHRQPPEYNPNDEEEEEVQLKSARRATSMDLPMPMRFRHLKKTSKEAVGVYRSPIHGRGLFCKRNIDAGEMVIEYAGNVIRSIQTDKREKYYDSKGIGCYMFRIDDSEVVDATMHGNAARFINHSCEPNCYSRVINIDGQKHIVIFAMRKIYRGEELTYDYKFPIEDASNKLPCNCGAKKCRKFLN
Assay: qHTS Fluorescence Polarization Assay for Inhibitors of MLL CXXC domain - DNA interaction
Conditions: MLL-CXXC / FITC-HOXA9 DNA fluorescence polarization; series mostly up to 115 µM
Description: NIH Chemical Genomics Center [NCGC] NIH Molecular Libraries Probe Production centers Network [MLPCN] MLPCN Grant: DA027717-01A1 Assay Submitter (PI): John Bushweller NCGC Assay Overview: The MLL (Mixed Lineage Luekemia) gene is involved in chromosomal translocation that results in either acute lymphoid leukemia (ALL) or acute myeloid leukemia (AML). Chromasomal translocation of MLL gene is responsible for the fusion of N-terminal MLL to more than 60 different partner genes in frame. Many of the MLL partner genes contain transcription activation domains or function as transcriptional activators. Despite the heterogeneity of fusion partners, the N-terminus of MLL fusion proteins always consists of the N-terminal menin binding motif and the CXXC domain. The MLL-CXXC domain specifically recognizes unmethylated CpG sequences of the HOX-A gene. Disruption of the MLL-CXXC and HOX-A gene interaction leads to down regulation of HOX-A gene expression and may potentially reverse leukemogenesis. We have miniaturized and optimized an in-vitro assay to screen for inhibitors of the MLL-CXXC domain and HOX-A DNA interaction, which could have utility in MLL fusion leukemias.
The affinity purified MLL-CXXC domain, unlabeled HOX-A9 DNA strand, fluorescein (FLSN) labeled HOX-A9 DNA strand were kindly supplied by the laboratory of Dr. John Bushweller, University of Virginia. All reagents were stored in single use aliquots at -80C. Assay Reagents: Assay buffer: 50 mM TRIS-HCl pH 7.5, 50 mM NaCl, 1 mM DTT. Add 0.05% BSA prior to reaction setup. Assay Procedure: 1.Dispense 1 ul of a 7 uM MLL-CXXC solution prepared in assay buffer into column 1-48. 2.Transfer 23 nl of compounds and unlabeled HOX-A9 per well. 3.Incubate for 5 minutes at ambient. 4.Dispense 1ul of a 50 nM FLSN-HOX-A9 solution prepared in assay buffer into columns 1-48 5.Centrifuge for 30 seconds at 1000 RPM. 6.Incubate for 30 minutes at ambient. 7.Read using the Envision reader fluorescent polarization protocol.

Potency, inactive:
Cc1cccc(C)c1NC(=O)CS(=O)CC(=O)N1CCN(c2ccccc2)CC1 (configuration not stated), CCCCC(=O)Nc1c2c(nn1-c1ccc([N+](=O)[O-])cc1)CS(=O)(=O)C2, CN(C(=O)c1ccccc1)c1nccnc1C#N, O=C(NCc1ccccc1)C(c1ccccc1)N(C(=O)c1csnn1)c1ccc(F)cc1 (configuration not stated), O=C(NCCc1ccccn1)c1nc(Cn2cc([N+](=O)[O-])cn2)no1, O=C(O)c1ccccc1C(=O)NC1=NN(c2ccccc2)CC1, COc1ccccc1C(=O)NC(CCSC)C(=O)NNC(=O)c1csc(N2CCOCC2)n1 (configuration not stated), C/C(=N\NC(=O)c1ccoc1C)c1ccccc1O, COc1ccc2c(c1OC)C(=O)N(c1ccc(O)cc1)C2, OCC(CO)NC1C[C@](O)(CO)[C@@H](O)[C@H](O)[C@H]1O (some centres not stated), C=C1C(=CC=C2CCC[C@@]3(C)[C@@H]2CC[C@H]3[C@H](C)CCCC(C)C)C[C@@H](O)C[C@@H]1O, CCc1ccccc1NC(=S)Nc1cc(OC)c(NC(=O)C(C)C)cc1OC, CC(=O)N(C)c1ccc(NC(=O)Nc2cccc3ccccc23)cc1, Cc1ccc(C(C(=O)NCC2CCCO2)N(C(=O)c2snc(C(N)=O)c2N)c2ccc(C(C)C)cc2)o1 (configuration not stated), O=C(Nc1nnc(S(=O)(=O)N2CCCCCC2)s1)c1cccc(Br)c1, Cc1cc(C)c2nc(N3CCC(C(=O)NCCN4CCOCC4)CC3)sc2c1, CC(=O)NC1CCN(CC(=O)Nc2nccs2)CC1, COc1ccc(-c2cc(=O)oc3cc(OC(C)C(=O)Nc4ccc(CN5CCOCC5)cc4)ccc23)cc1 (configuration not stated), CCCOc1ccc(-c2c(C(=O)N/N=C/c3ccco3)nnn2-c2nonc2N)cc1, COc1cc2c(cc1OC)[C@@H](Cc1cc(OC)c(OC)c(OC)c1)[N+](C)(CCCOC(=O)CC/C=C/CCC(=O)OCCC[N+]1(C)CCc3cc(OC)c(OC)cc3[C@H]1Cc1cc(OC)c(OC)c(OC)c1)CC2 (some centres not stated), CS(=O)(=O)N(CC(=O)Nc1ccc(F)cc1)C1CCCCC1, C[C@]12CC[C@@H]3c4ccc(O)cc4C[C@@H](CCCCCCCCCS(=O)CCCC(F)(F)C(F)(F)F)C3[C@@H]1CC[C@@H]2O (some centres not stated), COC(=O)c1cc(S(=O)(=O)Nc2ccc(C)c(F)c2)c[nH]1, O=C(COc1ccc(Cl)cc1)Nc1ccc2c(c1)OCO2, O=C(CCS(=O)(=O)c1ccccc1)NC1CCCC1, O=C(c1ccccc1)N1CCN(C(=O)c2cc3nc(-c4ccccc4)cc(C(F)(F)F)n3n2)CC1, COc1ccc(C(=O)NC(C)CCc2ccccc2)c(OC)c1 (configuration not stated), O=C(NCCCN1CCCCC1)C1CC(=O)N(CCc2ccccc2)C1 (configuration not stated), CCOC(=O)[C@@H]1[C@H]2COc3ccc(Br)cc3[C@H]2N2C(=O)N(c3ccc(Cl)cc3)C(=O)[C@@]12C, Cc1cccc(N(C)C(=O)CN2C(=O)COc3ccc(S(=O)(=O)N4CCCCCC4)cc32)c1, COc1ccc(N(CC(=O)Nc2cc(OC)cc(OC)c2)S(=O)(=O)c2c(C)n[nH]c2C)cc1, O=S(=O)(NC1CCCCC1N1CCN(c2ccccc2F)CC1)c1ccccc1 (configuration not stated), CCOc1cc(C(=O)O)ccc1OCCOc1ccccc1, COc1cccc(N(CC(=O)NC2CCCC2)C(=O)Cn2nnc(-c3ccc(C)o3)n2)c1, CCC1CCCCN1C(=S)Nc1ccc(S(=O)(=O)Nc2ncccn2)cc1 (configuration not stated), Cc1ccc(OCC(=O)Nc2ccc(C(=O)O)cc2NC(=O)COc2ccc(C)c(C)c2)cc1C, Cc1cccc(OCC(O)CN2CCN(S(=O)(=O)c3ccc(C)cc3C)CC2)c1 (configuration not stated), Cc1ccc(-c2noc(CNC(=O)c3ccoc3C)n2)cc1, Cc1cc(C)cc(OCC(=O)Nc2cc(NC(=O)COc3cc(C)cc(C)c3)cc(C(=O)O)c2)c1, COc1cccc(OCC(O)CNC(=O)c2oc3c(C)c(C)ccc3c2C)c1 (configuration not stated), O=C(CN1CCC(NC(=O)C2CC2)CC1)Nc1ccccc1[N+](=O)[O-], Cc1cc(N=Nc2ccc3ccccc3c2)ccc1O, COc1ccccc1N1CCN(C(=O)c2cc(=O)c3cc(C)ccc3o2)CC1, O=C(COc1ccc(Cl)cc1Cl)N/N=C/c1ccccn1, Cc1ccc(S(=O)(=O)NCCCn2ccnc2)cc1C(=O)NC(C)C, O=C(CCS(=O)(=O)c1ccc2c(c1)NC(=O)CS2)NCc1ccccc1Cl, CN1C(=O)CN2CCc3ccccc3C2c2cc(Cl)ccc21 (configuration not stated), CC(=O)c1ccc(OCC(O)CN2CCN(S(=O)(=O)c3cccc(Br)c3)CC2)cc1 (configuration not stated), [2H]C(CCOS(N)(=O)=O)c1ccccc1 (configuration not stated), C[C@H](NC(=O)C1CC(=O)N(c2ccc3c(c2)OCCO3)C1)C(=O)N1CCC(C(=O)O)CC1 (some centres not stated), Cc1cc(C)n2nc(CNS(=O)(=O)c3c(F)c(F)c(F)c(F)c3F)nc2n1, O=C(Nc1cccc(-n2cnnn2)c1)c1cccnc1, CCN1C(=NCC(C)C)N[C@@H](CCc2ccccc2)[C@H](C(=O)NCC(C)C)[C@H]1C, CC(C)CNC(=O)C(=O)NCC(c1ccc2c(c1)OCO2)N1CCOCC1 (configuration not stated), Cc1cc(C)cc(N(CCC#N)C(=O)CN2C(=O)NC3(CCCC3)C2=O)c1, CCN1C(=S)N[C@@H](CCc2ccccc2)[C@H](C(=O)OC)[C@H]1C, O=C1C2CCCN2C(=O)N1CCCCN1CCN(c2cccc(C(F)(F)F)c2)CC1 (configuration not stated), CC(C)NC(=O)C(c1ccc(F)cc1)N(C(=O)CCC(=O)Nc1ccccn1)c1ccccc1F (configuration not stated), O=C(Nc1ncc([N+](=O)[O-])s1)C1COc2ccccc2O1 (configuration not stated), COc1cccc(CNC(=O)COc2cc(O)c3c(c2)OC(C)(C)CC3=O)c1, Cc1nn(C(C)(C)C)c(OC(=O)CC(C)C)c1S(=O)(=O)c1ccccc1, C=CC1(C)CC(=O)C2(O)C(C)(O1)C(OC(C)=O)C(O)C1C(C)(C)CCC(O)C12C (configuration not stated)

From PubChem BioAssay AID2662 (National Center for Advancing Translational Sciences (NCATS), 2010)
